Source: article PMC9911399, “Two distinct binding modes provide the RNA-binding protein RbFox with extraordinary sequence specificity”
Residue numbers refer to the chain shown, from its start. The full ranking holds about 16,000 sequences; the median of “ka relative to ugcaugu” is about 0.096, and the highest 2% start at about 0.35. The full list was thinned out, with the highest values kept by preference.

T1: RBFOX1 RRM RbFoxmut (Fox-RRM*) (Homo sapiens, UniProt Q9NWB1 109-208, R118D;E147R;N151S;E152T)
T1 sequence: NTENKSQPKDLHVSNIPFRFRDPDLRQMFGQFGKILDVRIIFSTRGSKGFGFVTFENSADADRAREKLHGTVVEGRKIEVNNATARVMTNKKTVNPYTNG

B1: AAGACCU (DNA:RNA)
RNA: GGGAGACCGGAAUUCAGAUUGUCCAAGACCUUUAAAUCCCGUCGUAGCCACCA
DNA 1: CAATCTGAATTCCGGTCTCCC
DNA 2: TGGTGGCTACGACGGGATT
B2: GACUUGG (DNA:RNA)
RNA: B1 RNA with A25G, G27C, A28U, C29U, C30G, U31G
DNA 1: CAATCTGAATTCCGGTCTCCC
DNA 2: TGGTGGCTACGACGGGATT
B3: CCCAUAU (DNA:RNA)
RNA: B1 RNA with A25C, A26C, G27C, C29U, C30A
DNA 1: CAATCTGAATTCCGGTCTCCC
DNA 2: TGGTGGCTACGACGGGATT
B4: UUCGAGC (DNA:RNA)
RNA: GGGAGACCGGAAUUCAGAUUGUCCUUCGAGCUUAAAUCCCGUCGUAGCCACCA
DNA 1: CAATCTGAATTCCGGTCTCCC
DNA 2: TGGTGGCTACGACGGGATT
B5: GAAGACC (DNA:RNA)
RNA: B4 RNA with U25G, U26A, C27A, G30C
DNA 1: CAATCTGAATTCCGGTCTCCC
DNA 2: TGGTGGCTACGACGGGATT
B6: CAAUUUU (DNA:RNA)
RNA: B1 RNA with A25C, G27A, A28U, C29U, C30U
DNA 1: CAATCTGAATTCCGGTCTCCC
DNA 2: TGGTGGCTACGACGGGATT
B7: CUCUUGA (DNA:RNA)
RNA: B4 RNA with U25C, G28U, A29U, C31A
DNA 1: CAATCTGAATTCCGGTCTCCC
DNA 2: TGGTGGCTACGACGGGATT
B8: UUUGGCC (DNA:RNA)
RNA: B4 RNA with C27U, A29G, G30C
DNA 1: CAATCTGAATTCCGGTCTCCC
DNA 2: TGGTGGCTACGACGGGATT
B9: GACUCAA (DNA:RNA)
RNA: B1 RNA with A25G, G27C, A28U, C30A, U31A
DNA 1: CAATCTGAATTCCGGTCTCCC
DNA 2: TGGTGGCTACGACGGGATT
B10: UGUCGUG (DNA:RNA)
RNA: B4 RNA with U26G, C27U, G28C, A29G, G30U, C31G
DNA 1: CAATCTGAATTCCGGTCTCCC
DNA 2: TGGTGGCTACGACGGGATT
B11: UGUGUAG (DNA:RNA)
RNA: B4 RNA with U26G, C27U, A29U, G30A, C31G
DNA 1: CAATCTGAATTCCGGTCTCCC
DNA 2: TGGTGGCTACGACGGGATT
B12: CUGUGUC (DNA:RNA)
RNA: B4 RNA with U25C, C27G, G28U, A29G, G30U
DNA 1: CAATCTGAATTCCGGTCTCCC
DNA 2: TGGTGGCTACGACGGGATT
B13: UGUGUCG (DNA:RNA)
RNA: B4 RNA with U26G, C27U, A29U, G30C, C31G
DNA 1: CAATCTGAATTCCGGTCTCCC
DNA 2: TGGTGGCTACGACGGGATT
B14: UGUGUUG (DNA:RNA)
RNA: B4 RNA with U26G, C27U, A29U, G30U, C31G
DNA 1: CAATCTGAATTCCGGTCTCCC
DNA 2: TGGTGGCTACGACGGGATT
B15: UGUUGUG (DNA:RNA)
RNA: B4 RNA with U26G, C27U, G28U, A29G, G30U, C31G
DNA 1: CAATCTGAATTCCGGTCTCCC
DNA 2: TGGTGGCTACGACGGGATT
B16: CCCUGUC (DNA:RNA)
RNA: B4 RNA with U25C, U26C, G28U, A29G, G30U
DNA 1: CAATCTGAATTCCGGTCTCCC
DNA 2: TGGTGGCTACGACGGGATT
B17: UGUGUCU (DNA:RNA)
RNA: B1 RNA with A25U, A26G, G27U, A28G, C29U
DNA 1: CAATCTGAATTCCGGTCTCCC
DNA 2: TGGTGGCTACGACGGGATT
B18: UGUAGUG (DNA:RNA)
RNA: B1 RNA with A25U, A26G, G27U, C29G, C30U, U31G
DNA 1: CAATCTGAATTCCGGTCTCCC
DNA 2: TGGTGGCTACGACGGGATT
B19: GCACGUU (DNA:RNA)
RNA: B1 RNA with A25G, A26C, G27A, A28C, C29G, C30U
DNA 1: CAATCTGAATTCCGGTCTCCC
DNA 2: TGGTGGCTACGACGGGATT
B20: GUUAAGG (DNA:RNA)
RNA: B4 RNA with U25G, C27U, G28A, C31G
DNA 1: CAATCTGAATTCCGGTCTCCC
DNA 2: TGGTGGCTACGACGGGATT

Each binder was assayed against T1, RBFOX1 RRM RbFoxmut (Fox-RRM*) (assay: EMSA; HiTS-Eq, 1 nM pool, 10 min; buffer printed only for the single-RNA assays: 10 mM Tris pH 7.5, 150 mM NaCl, 3.4 mM EDTA, 0.001% NP-40, 30 C). Settings: tags: His6 N-terminal (pET28a); label: 5' 32P.
Outline: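 These values rest on relative association constants, computed from read-count changes of each RNA species versus the control reaction and normalised to the cognate motif. Reads came from free RNA recovered by 8% native PAGE after purified RbFox RRM (wild type or mutant) at increasing concentrations was equilibrated for 10 min in 50 µL with 1 nM of a 5′-radiolabelled pool with 7 randomized nucleotides and DNA-annealed flanks.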
For B1, the binding signal was 0.0678 KA relative to UGCAUGU.
For B2, the binding signal was 0.129 KA relative to UGCAUGU.
With B3 the binding signal was 0.0892 KA relative to UGCAUGU.
In the case of B4, the binding signal is reported as 0.116 KA relative to UGCAUGU.
With B5 the binding signal was 0.0506 KA relative to UGCAUGU.
In the case of B6, the binding signal is reported as 0.0669 KA relative to UGCAUGU.
In the case of B7, the binding signal is reported as 0.107 KA relative to UGCAUGU.
With B8 the binding signal was 0.282 KA relative to UGCAUGU.
In the case of B9, the binding signal is reported as 0.0967 KA relative to UGCAUGU.
In the case of B10, the binding signal is reported as 0.193 KA relative to UGCAUGU.
For B11, the binding signal was 0.196 KA relative to UGCAUGU.
B12 was tested, and the binding signal was 0.436 KA relative to UGCAUGU.
B13 was tested, and the binding signal was 0.253 KA relative to UGCAUGU.
With B14 the binding signal was 0.383 KA relative to UGCAUGU.
For B15, the binding signal was 0.29 KA relative to UGCAUGU.
For B16, the binding signal was 0.194 KA relative to UGCAUGU.
For B17, the binding signal was 0.131 KA relative to UGCAUGU.
For B18, the binding signal was 0.682 KA relative to UGCAUGU.
B19 was tested, and the binding signal was 0.318 KA relative to UGCAUGU.
With B20 the binding signal was 0.0786 KA relative to UGCAUGU.
